Compound activity from PubChem.
VACV Venus inh = vaccinia inhibition (Venus reporter); Vaccinia virus Venus reporter expression, fluorescence; Potency, µM (top dose mostly 36.5 µM), for the others: top-dose activity change, negative = inhibition, usual class: inhibitors; 0.46% of 330,000 active; AID 720580; calls by dose curve; tested in A549 cells; note: potency is the fitted concentration of half-maximal effect; nearly all actives have a fitted effect of over 30% in size
FMDV inh = blocks foot and mouth disease virus; FMDV antiviral cell-based qHTS; AID 1159524; Potency, µM (series often up to 57.9 µM), without a hit: at the top dose activity change, negative = inhibition, hits mostly inhibitors; 1.2% of 410,000 active; calls by dose curve; tested in HEK293T cells; note: read-out not given here; potency is the fitted concentration of half-maximal effect; nearly all actives have a fitted effect of over 45% in size
VACV mCherry inh = inhibitors of vaccinia virus infection (mCherry reporter signal). Vaccinia virus mCherry reporter infection, fluorescence. Potency, µM (titrated, usually from 36.5 µM), inactives show at the top dose activity change, negative = inhibition, most hits filed as inhibitors. 0.63% of 310,000 active. AID 720579; calls by dose curve; tested in A549 cells; note: potency is the fitted concentration of half-maximal effect; nearly all actives have a fitted effect of over 35% in size
HCMV antiviral = blocks human cytomegalovirus replication; HFF cells, HCMV-luciferase reporter, 72 h; hits give low values; activity change, negative = inhibition, % at 57.5 µM; 4.5% of 410,000 active; AID 1259415; in the data active = activity change below about -60%; inconclusive = no clear call, values can overlap the other calls; inactive = above about -39%
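Inhibition of viral replication was scored as loss of reporter luminescence in HFFs infected with HCMV-luciferase (MOI 1 PFU/cell) for 72 h; compounds tested at 2 doses, normalized to buffer and Salinomycin controls.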
HCV inh = HCV inhibition. Huh7.5.1 HCVcc-Cre infection, luciferase reporter, 44 h. Potency, µM (titrated, usually from 41.8 µM), without a hit: at the highest dose activity change, negative = inhibition, usual class: inhibitors. 3.4% of 340,000 active. AID 651820; active = well fitted inhibition curve with a large enough effect; inconclusive = small, poorly fitted or top-dose-only effect, or another doubt; inactive = no such curve, though single readings can be large or run the other way; note: potency is the fitted concentration of half-maximal effect
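Luciferase read-out (15 sec integration) after a 15 min room-temperature substrate step quantifies HCVcc-Cre infection. Cells, 1,000 per well, had compound added 4 h post-plating, then virus at ~0.5 moi, and were cultured 44 h.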
Starred values were filed as active, the others as inactive; [ ] = dose if it differs, or a comment. Only some compounds are listed: those with a hit (about 7.3% of all), similar ones and a draw of the others. % is set by controls: 0 for no effect and ±100 for the full control effect.

Screening Cc1ccc(Cn2c(=N)c(C(=O)NCC3CCCO3)cc3c(=O)n4ccccc4nc32)cc1 (configuration not stated) returned VACV Venus inh -14%, FMDV inh -2%, VACV mCherry inh -12%, HCMV antiviral -9 and HCV inh inconclusive.
Screening CC1CCCCN1CCn1c(=S)[nH]c2ncccc2c1=O (configuration not stated) returned FMDV inh -7%, HCMV antiviral -2 and HCV inh 8%.
`Cc1nc(-n2nc(C)c(Cc3ccccc3Cl)c2C)sc1C(=O)N1CCCCC1C` (configuration not stated) gave VACV Venus inh -7%, FMDV inh -16%, VACV mCherry inh -7% and HCMV antiviral -11.
CCOC(=O)c1cnc(-n2nc(C)cc2C)nc1NC1CCCC1 was read as VACV Venus inh -16%[7.34 µM], FMDV inh inconclusive, VACV mCherry inh -14%[7.34 µM], HCMV antiviral -108* and HCV inh 1.1µM*.
`COc1ccc(-n2c(C)nc3sc4c(c3c2=O)CCC4)cc1` gave VACV Venus inh -6%, FMDV inh 0%, VACV mCherry inh -3%, HCMV antiviral -2 and HCV inh 0%.
For C[C@H](CO)N1C[C@H](C)[C@H](CN(C)S(=O)(=O)c2ccc(Cl)cc2)OCc2ccccc2-c2c(n(C)c3ccccc23)C1=O the results were VACV Venus inh inconclusive, FMDV inh -15%, VACV mCherry inh inconclusive and HCMV antiviral -68*.
For CCOc1ccc(NC(=O)CC2C(=O)N(c3ccccc3)C(=O)N2Cc2ccc3c(c2)OCO3)cc1 (configuration not stated) the results were VACV Venus inh -4%, FMDV inh 3%, VACV mCherry inh 0% and HCMV antiviral 4.
For CC(=O)c1c(C)nc2nc(-c3ccccc3)nn2c1C the results were VACV Venus inh 1%, FMDV inh 72%, VACV mCherry inh -1% and HCMV antiviral 109.
CCC(C)(C)c1ccc(Oc2ccc(N)cc2)cc1 was read as VACV Venus inh inconclusive, FMDV inh 1.1µM*, VACV mCherry inh -18%, HCMV antiviral -91* and HCV inh 4.5µM*.
`CN(C)CC(C)(C)CNC(=S)Nc1ccc(S(=O)(=O)N2CCOCC2)cc1` gave VACV Venus inh 1%, FMDV inh -8%, VACV mCherry inh -10%, HCMV antiviral -76* and HCV inh 2%.
For CC12CCC(O)CC1CCC1C2CCC2(C)C(C3=CC(=O)OC3)CCC12O (configuration not stated) the results were VACV Venus inh 0.89µM*, FMDV inh inconclusive, VACV mCherry inh inconclusive, HCMV antiviral -99* and HCV inh 5µM*.
O=C(OCn1ncc(Cl)c(Cl)c1=O)c1ccc(C(F)(F)F)cc1 was read as FMDV inh inconclusive, HCMV antiviral -86* and HCV inh 10µM*.
Screening Oc1c(Br)cc(Br)cc1-c1nc2ccccc2s1 returned VACV Venus inh -2%, FMDV inh -4%, VACV mCherry inh -2% and HCMV antiviral 29.
For CCCc1nnc(NC(=O)CCC(=O)N2CCN(CCOc3ccc(C)cc3)CC2)s1 the results were VACV Venus inh -15%, FMDV inh 0%, HCMV antiviral inconclusive and HCV inh inconclusive.
COc1ccccc1C(=O)Nc1nc2ccc(S(C)(=O)=O)cc2s1 was read as VACV Venus inh -4%, FMDV inh 8%, VACV mCherry inh -19%, HCMV antiviral -1 and HCV inh 9%.
`C=CCC[C@H](Cc1ccc(F)cc1)C(=O)O[C@H](CNC(=O)[C@@H](CC=C)CC(=O)N(CCO)Cc1ccccc1)c1ccccc1` gave VACV Venus inh -18%, FMDV inh 40µM*, VACV mCherry inh 2%, HCMV antiviral 4 and HCV inh inconclusive.
`Cc1ccc2c(c1)nnn2C1CCN(S(=O)(=O)c2ccc(C(=O)N(C)C3CCCCC3)cc2)CC1` gave FMDV inh 3%, HCMV antiviral inconclusive and HCV inh 13µM*.
COc1cccc(CNc2ccc([N+](=O)[O-])cc2C)c1 was read as VACV Venus inh -6%, FMDV inh -15%, VACV mCherry inh -22%, HCMV antiviral 32 and HCV inh -17%.
For Cc1cc(F)ccc1N1CCC(N2CCN(CCC(C)C)C(CCO)C2)CC1 (configuration not stated) the results were VACV Venus inh inconclusive, FMDV inh 0%, VACV mCherry inh inconclusive, HCMV antiviral 37 and HCV inh 10µM*.
`CCCCN(CC)CCCNC(=O)c1cc2c(=O)[nH]c3ccccc3c2s1` gave VACV Venus inh -10%, FMDV inh -16%, VACV mCherry inh -9%, HCMV antiviral inconclusive and HCV inh inconclusive.
N#CC1=C2N=C(N)c3ccccc3N2C2=C(C(=O)CCC2)C1c1cccc(Cl)c1 (configuration not stated) was read as FMDV inh -3%, HCMV antiviral -70* and HCV inh inconclusive.
O=C(Nc1ccccn1)c1ccc(Cl)c(S(=O)(=O)N2CCc3ccccc32)c1 was read as FMDV inh 25µM*, HCMV antiviral -93* and HCV inh inconclusive.
For O=C(COC(=O)c1c2c(nc3ccccc13)CCCCC2)c1ccc(Cl)s1 the results were VACV Venus inh -14%, FMDV inh 8%, VACV mCherry inh -17%, HCMV antiviral 9 and HCV inh 10µM*.
For COc1ccc(C(=O)Nc2ccc(C)cc2C(=O)c2ccccc2)c(OC)c1 the results were VACV Venus inh -19%, FMDV inh inconclusive, VACV mCherry inh -18%, HCMV antiviral inconclusive and HCV inh -1%.
Screening CCOC(=O)C1CCCN(C(=O)Cn2ncn3c(cc4sc(CC)cc43)c2=O)C1 (configuration not stated) returned VACV Venus inh -3%, FMDV inh -25%, VACV mCherry inh -10% and HCMV antiviral inconclusive.
`Cc1ccc(Cl)cc1NC(=O)C(NS(=O)(=O)c1cccs1)c1ccccc1` (configuration not stated) gave VACV Venus inh -8%, FMDV inh inconclusive, VACV mCherry inh -14%, HCMV antiviral -70* and HCV inh -12%.
For CCOC(=S)SCC(=O)Nc1nccs1 the results were VACV Venus inh -14%, FMDV inh 22µM*, VACV mCherry inh -3%, HCMV antiviral 3 and HCV inh 0%.
Screening COc1ccc(-c2cc(C(F)(F)F)nc(NCc3ccco3)n2)cc1OC returned FMDV inh -20% and HCV inh inconclusive.
C=CCNC(=S)N1CCN(Cc2ccc3c(c2)OCO3)CC1 was read as FMDV inh -7%, HCMV antiviral -98* and HCV inh 1%.
COc1cc(-c2ccc(NC(=O)NC3CC3)c(OC)c2)ccc1NC(=O)NC1CC1 was read as HCMV antiviral -77*.
Screening Oc1c(CN2CCOCC2)cc(CN2CCOCC2)c(O)c1CN1CCOCC1 returned VACV Venus inh 17%, FMDV inh -2%, VACV mCherry inh -11%, HCMV antiviral -17 and HCV inh 6%.
For COc1ccc2c(c1)C(NC(C)=O)CCc1cc(OC)c(OC)c(OC)c1-2 (configuration not stated) the results were VACV Venus inh inconclusive, FMDV inh -17%, VACV mCherry inh -10%, HCMV antiviral -67* and HCV inh -9%.
CC(C)N1C(=O)/C(=C\c2nc3ccccc3c(=O)n2-c2ccccc2)c2ccccc21 was read as VACV Venus inh inconclusive, FMDV inh 18µM*, VACV mCherry inh 11µM*, HCMV antiviral -95* and HCV inh inconclusive.
